Measured values as given in PubChem BioAssay AID1851 (National Center for Advancing Translational Sciences (NCATS), 2009).
About 5,800 (36%) of roughly 16,000 compounds were called active. Another 23% or so got no clear call; they are omitted. The call rests on the fitted dose curve; in most records, active means well fitted curve in the direction sought with a large enough effect; inconclusive means small, poorly fitted or top-dose-only effect, or effect the other way; inactive means no such curve, though single readings can be large or run the other way. Some of the results follow.

target: Cytochrome P450 2C19 (Homo sapiens) (UniProt P33261); assay: Cytochrome panel assay with activity outcomes; details: recombinant CYP, pro-luciferin dealkylation, luminescence, p450-cyp2c19; series mostly up to 57.1 µM; activity, negative = inhibition: at the top concentration
On the % scale 0 is the no-effect control and ±100 the full control effect.

Cytochrome P450 2C19 (Homo sapiens), sequence (P33261 whole entry, looked up): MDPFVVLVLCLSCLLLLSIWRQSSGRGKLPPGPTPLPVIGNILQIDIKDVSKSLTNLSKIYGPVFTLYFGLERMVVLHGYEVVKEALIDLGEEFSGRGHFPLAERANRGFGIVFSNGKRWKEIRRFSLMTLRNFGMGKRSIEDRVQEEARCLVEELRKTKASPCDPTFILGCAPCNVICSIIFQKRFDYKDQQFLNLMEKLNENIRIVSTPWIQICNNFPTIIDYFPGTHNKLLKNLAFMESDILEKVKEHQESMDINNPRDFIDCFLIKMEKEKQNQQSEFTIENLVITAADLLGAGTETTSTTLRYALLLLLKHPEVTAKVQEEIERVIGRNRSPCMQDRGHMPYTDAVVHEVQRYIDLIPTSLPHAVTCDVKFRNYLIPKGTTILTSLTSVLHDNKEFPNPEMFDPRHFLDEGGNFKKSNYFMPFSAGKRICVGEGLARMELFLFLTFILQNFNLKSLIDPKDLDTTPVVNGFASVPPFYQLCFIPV

AC50, inactive:
Cc1cccc([C@@H]2CN(C)CCc3c2cc(O)c(O)c3Cl)c1

AC50, active:
COc1ccc([C@@H](C)c2cc3c(cc2O)OCO3)cc1 0.1 µM
CCCC[C@@H]1CN2[C@H](c3ccc(Br)cc3)[C@H](C)CC[C@H]2C(=O)O1 3.98 µM
CCOC(=O)C(C)Sc1nnc(CNC(=O)c2ccc(OC)cc2)n1C1CCCCC1 (configuration not stated) 5.01 µM
COC(=O)C1=C(C)C(c2ccc(OC)cc2)NC(=S)N1 (configuration not stated) 14.1 µM
CCOC(=O)C1C(=O)C=C(c2ccc(NS(C)(=O)=O)cc2)CC1c1ccco1 (configuration not stated) 14.1 µM
O=C(CNC(=O)c1cccs1)NCC(=O)OCc1ccc(Cl)cc1 6.31 µM
CCOc1c(OC(C)=O)ccc(/C=C2\N=C(SCC)SC2=O)c1[N+](=O)[O-] 2.82 µM
O=C(Nc1ccccc1[N+](=O)[O-])C1C(c2ccccc2)=C1c1ccccc1 2.51 µM
Cc1ccc(-c2cc(C(=O)NCc3ccco3)c3ccccc3n2)s1 3.98 µM
CCOC(=O)C1=C(C)NC(C)=C(C(=O)OCC)C1c1sccc1C 1.78 µM
CCC/C=C(\CCC)C(NS(=O)(=O)c1cccs1)c1ccc(C(=O)OC)cc1 (configuration not stated) 0.794 µM
COc1ccc(C(O)c2nccn2Cc2ccccc2)cc1 (configuration not stated) 5.01 µM
CCOc1cc(/C=N/NC(=O)CNc2cccc(C)c2)ccc1OC(=O)c1ccccc1 10 µM
CCO[C@H](c1cc(OC)cc([N+](=O)[O-])c1OC)[C@H](C)/C=C\CC(=O)OC 0.398 µM
CCC/C=C(\CCC)C(NS(=O)(=O)c1ccccc1)c1ccc(C(F)(F)F)cc1 (configuration not stated) 7.94 µM
COc1cccc(-c2cncnc2NCCc2cnc[nH]2)c1 0.01 µM
CSc1ccccc1N1CCN(C(=O)Nc2ccc3c(c2)NC(=O)CO3)CC1 7.94 µM
C=C(C)COc1ccc(-c2n[nH]c(C)c2-c2ccc(OC)cc2)c(O)c1 2.24 µM
NC(=O)C1(N2CCCCC2)CCN(C(=S)Nc2ccc(Cl)cc2)CC1 3.16 µM
CC(C)CNC(=O)c1ccc(COc2ccc(Cl)cc2Cl)o1 10 µM
O=c1oc2cc(Oc3c([N+](=O)[O-])cc(C(F)(F)F)cc3[N+](=O)[O-])ccc2c2c1CCCC2 2.82 µM
O=C(N/N=C/c1ccc2c(c1)OCO2)/C(=C/c1ccc2c(c1)OCO2)NC(=O)c1ccccc1 14.1 µM
O=c1c2c(-c3cccs3)csc2[nH]c(=S)n1-c1ccccc1 10 µM
CC(C)CCN1C(=O)c2ccc(-c3nc4ccccc4c(=O)o3)cc2C1=O 14.1 µM
O=C(CSCc1cccc(Cl)c1)N/N=C/c1ccc(OCC(=O)N2CCCCC2)cc1 3.16 µM
O=S(=O)(N/N=C\c1ccc2c(c1)OCO2)c1ccc(Cl)cc1 0.794 µM
Cn1nc(C(F)(F)F)c(/C=N/OC(=O)c2ccccc2Cl)c1SCc1ccc(Cl)cc1 0.355 µM
Cc1cc(NC(=O)CSc2nc3ccsc3c(=O)n2Cc2ccccn2)n[nH]1 15.8 µM
CCOC(=O)CN(C(=O)CCC(=O)Nc1cc(C)on1)C(C(=O)NC1CCCC1)c1cccnc1 (configuration not stated) 28.2 µM
Cc1ccc(OCCCOc2cccc3cccnc23)cc1C 1.12 µM
CCCCn1c(NCc2ccccc2NS(=O)(=O)c2ccc(C)cc2)nc2ccccc21 1.26 µM
N#CC(c1ccc(Cl)cc1)(c1ncc(C(F)(F)F)cc1Cl)N1CCOCC1 (configuration not stated) 11.2 µM
O=C(NCCc1ccccc1)N1c2ccccc2Sc2ccccc21 2.82 µM
COc1ccccc1COC(=O)Nc1c(C)nn(C)c1Cl 3.55 µM

activity, negative = inhibition, inactive:
COC(=O)c1[nH]c2cccc(OC)c2c1NC(=O)CN(C)CC1OCCO1 -23%
COc1cccc(Nc2ncc3nc(-c4cccs4)c(=O)n(Cc4cccs4)c3n2)c1 -1.11%
COC(=O)C(NC(=O)c1ccccc1)=C1C=C(C)OC(C)=C1 -28%
CN1CCc2c(c3ccccc3n2C)C1 1.73%
C#CCSc1n[nH]c(-c2ccco2)n1 0.772% [at 11.4 µM]
CCCCCCCCCCCCCCCC(=O)C(F)(F)F 19.4%
CC(C)NC(=O)N1CCC2(CC1)CCN(C(=O)c1cccn1C)CC2 -18.1%
CCOC(=O)/C(C#N)=C\N(C)C -6.23%
Cc1ccc(C2/C(=C(/O)c3ccc(Cl)cc3)C(=O)C(=O)N2CC2CCCO2)o1 (configuration not stated) -16.5%
O=C(O)[C@@H]1Cc2c([nH]c3ccccc23)[C@@H](CCCCO)N1 17.4% [at 11.4 µM]
C#CCCCO/N=C1/C[C@@H](O)[C@@H](O)[C@@H]2[C@@H]3C(=O)N(CCC(=O)OCC)C(=O)[C@H]3CC[C@@H]12 -1.53% [at 11.4 µM]
Cc1cc2ccccc2nc1SCC(=O)Nc1nc(-c2ccccc2)cs1 -7.04%
CC(=O)N1CCc2cc(S(=O)(=O)CCC(=O)Nc3c(C)n(C)n(-c4ccccc4)c3=O)ccc21 -11.7%
CC(C)CCOc1ccc(NC(=O)C2OC3OC(C)(C)OC3C3OC(C)(C)OC23)cc1 (configuration not stated) -23%
N#Cc1cccc(-c2nc3cnc(Nc4ccccc4)nc3n(C[C@H]3CCCO3)c2=O)c1 5.15%
Cn1c(C(=O)N2COCC2(C)C)cc2c(=O)n3ccccc3nc21 -15.8%
COC(=O)c1ccc(NC(=O)c2ccccc2)o1 -23.3%
[O-][N+](CCO)(CCO)c1ncnc2nc[nH]c12 41% [at 11.4 µM]
COCCn1c(=O)c(-c2ccc(F)cc2)nc2cnc(Oc3ccccc3)nc21 -37.8%
Cc1cc(N2CCOCC2)nc2ccc(Cc3ccc4nc(N5CCOCC5)cc(C)c4c3)cc12 -39.6% [at 11.4 µM]
O=c1cc(CF)[nH]c(=S)[nH]1 16.1% [at 11.4 µM]
O=[N+]([O-])c1ccc(N2CCOCC2)nc1 -21.3%
